IMPase cell inh = IMPase inhibition in cells | AID 901 | CHO-M1 cells, IP1 accumulation, HTRF TR-FRET ratio | 120,000 tested, under 10 active | P97697 | inhibition (IP1 accumulation), % at 46.1 µM; active = well fitted curve in the direction sought with a large enough effect in the signal ratio, not every such curve was filed as active; inconclusive = small, poorly fitted or top-dose-only effect, or a change in a side signal; inactive = no such curve, though single readings can be large or run the other way; the % refers to the signal ratio;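 also: cells stimulated with carbachol in lithium chloride buffer; higher means more IMPase inhibition seen as more IP1 and lower FRET ratio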
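Carbachol-driven Gq signalling in CHO-M1 cells (2000/well) generates IP1. Compounds that block IMPase raise IP1 and so reduce the FRET signal from Eu-anti-IP1 and d2-IP1 after a 10 min room-temperature lysis.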
PNC inhibitor = blocks assembly of the perinucleolar compartment; PC3M PTB-GFP, PNC prevalence imaging, 16 h; hits give low values; activity change (PNC), negative = inhibition, % at 10 µM; 140,000 tested, 3.1% active;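 active = readout at or below -70, meaning at least 70% loss of cells showing the perinucleolar compartment, a nuclear body marking cancer cells; inconclusive = readout between -30 and a set limit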
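PC3M cells stably expressing PTB-GFP, 750–1000 cells/well, treated 16 h at 37 °C with compound (23 nl of library stock), in duplicate. After paraformaldehyde fixation and Hoechst stain, imaged at 20x; PNC prevalence scored by image analysis.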
ALOX15B inhib = inhibitors of human 15-lipoxygenase 2 (ALOX15B); O15296; purified 15hLO-2, xylenol orange hydroperoxide absorbance; Potency, µM (highest dose often 57.1 µM), hits mostly inhibitors; 110,000 tested, 0.56% active; also: nearly all actives have a fitted effect of over 60% in size
Target sequence (O15296 whole entry, looked up): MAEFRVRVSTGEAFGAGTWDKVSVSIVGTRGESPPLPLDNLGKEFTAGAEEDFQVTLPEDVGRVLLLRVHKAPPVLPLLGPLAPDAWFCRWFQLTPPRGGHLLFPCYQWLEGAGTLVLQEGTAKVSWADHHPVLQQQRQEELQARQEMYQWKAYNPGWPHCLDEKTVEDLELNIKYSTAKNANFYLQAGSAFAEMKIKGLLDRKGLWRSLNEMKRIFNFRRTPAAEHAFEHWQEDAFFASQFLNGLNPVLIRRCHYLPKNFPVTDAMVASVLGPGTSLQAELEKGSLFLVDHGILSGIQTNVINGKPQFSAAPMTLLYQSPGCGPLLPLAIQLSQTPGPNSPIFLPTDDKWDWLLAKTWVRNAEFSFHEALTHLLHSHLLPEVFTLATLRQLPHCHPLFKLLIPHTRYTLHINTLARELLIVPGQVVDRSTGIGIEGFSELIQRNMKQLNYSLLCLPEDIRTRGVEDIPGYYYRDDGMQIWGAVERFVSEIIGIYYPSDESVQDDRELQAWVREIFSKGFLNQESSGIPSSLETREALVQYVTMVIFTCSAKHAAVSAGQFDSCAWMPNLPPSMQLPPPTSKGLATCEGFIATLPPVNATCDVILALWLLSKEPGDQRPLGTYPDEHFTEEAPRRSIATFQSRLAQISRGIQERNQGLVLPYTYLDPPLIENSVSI
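Purified human 15hLO-2 (50 nM final) preincubated with compounds 15 min at room temperature in 25 mM Hepes pH 7.5, 0.01% Triton X-100, then 45 uM arachidonic acid added for 90 min; hydroperoxide detected via ferrous/xylenol orange, 573/405 nm absorbance ratio.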
12-hLO inh = 12-hLO (ALOX12) enzyme inhibition; purified 12-hLO, xylenol orange hydroperoxide absorbance; Potency, µM (titrated, usually from 57.1 µM), most hits filed as inhibitors; 150,000 tested, 0.12% active; also: nearly all actives have a fitted effect of over 55% in size
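Purified human 12hLO (150 nM final) was preincubated with compounds for 15 min at room temperature in 25 mM Hepes pH 7.0, 0.01% Triton X-100, then reacted with 40 uM arachidonic acid for 30 min. Hydroperoxide was detected with ferrous iron/xylenol orange.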
Hits are given with their value; – = inactive; ? = inconclusive; · = not tested or not shown; [ ] = dose if it differs, or a comment. Most compounds without a hit are left out; they make up all but 3% or so of the library. Unless noted, calls follow the shape of the dose curve; as a rule, active = well fitted curve in the direction sought with a large enough effect; inconclusive = small, poorly fitted or top-dose-only effect, or another doubt; inactive = no such curve, though single readings can be large; an effect the other way counts as inactive or inconclusive.

SMILES | IMPase cell inh | PNC inhibitor | ALOX15B inhib | 12-hLO inh
CCOC(=O)c1cnc(SC)nc1Sc1ccccc1Cl | – | -104 | – | –
COc1ccc(/C(N)=N/OC(=O)CSc2ccccc2)cc1OC | – | – | – | –
O=C(NCC1CCCO1)c1ccccc1 (configuration not stated) | – | – | – | –
O=C(CN(c1ccccc1)S(=O)(=O)c1ccccc1)N1CCN(Cc2ccc3c(c2)OCO3)CC1 | – | -87.8 | –[2.29 µM] | –
CCOC(=O)c1ccc2[nH]cc(C(C)=O)c(=O)c2c1 | – | – | · | –
Cc1cc2ccccc2n1CCNC(=O)Cc1cccc2ccccc12 | ? | -108 | – | –
CCOC(=O)N1CCN(S(=O)(=O)c2ccc(OCC(=O)OC)c(C)c2)CC1 | – | -84.0 | – | –
CN1c2ccccc2C(C)(C)C12CC(c1ccc(Cl)c(S(=O)(=O)N3CCCC3)c1)=NO2 (configuration not stated) | · | -120.9 | · | –
COc1ccccc1C1N(c2cc(Cl)ccc2OC)C(=O)C2CCCN21 (configuration not stated) | – | -106 | – | –
COc1cc2c(cc1OC)C1Cc3ccc(OC)c(OC)c3CN1CC2 (configuration not stated) | – | -86.1 | – | –
O=C(NCC1CCCO1)c1cc2ccccc2[nH]1 (configuration not stated) | – | -123 | – | –
S=c1[nH]c2ccccc2s1 | · | · | ? | –[0.00818 µM]
COc1ccccc1Cc1noc(COc2cccc(C)c2C)n1 | – | -135.3 | – | –
Cc1ccc(S(=O)(=O)/N=C2/C=C(C3C(=O)CC(C)(C)CC3=O)C(=O)c3ccccc32)cc1 | – | – | – | –
CC(C)(C)n1nnnc1C(c1cccnc1)N1CCN(C2CCCCC2)CC1 (configuration not stated) | – | -84 | – | –
COc1ccc(CC(=O)NCc2nnc(SCc3ccc(C)cc3)n2C)cc1 | · | -92.3 | · | –
CN(C)S(=O)(=O)c1cc(NC(=O)COC(=O)CCSc2ccc(Cl)cc2)ccc1Cl | · | -88 | · | –
COC(=O)c1cccc(C23CC4(C2)[C@H](CN(C)[C@@H]4c2ccccc2)C3c2ccc(Cl)nc2)c1 (some centres not stated) | · | · | – | –
COC(=O)c1cccc(COC(=O)CNC(=O)c2ccco2)c1 | – | ? | – | –
Cc1nn(C)cc1CNC(=O)c1cccc(F)c1 | · | -98.0 | · | –
Cc1cc(C)nc(NC(=O)c2cc([N+](=O)[O-])cc([N+](=O)[O-])c2)n1 | · | -113.4 | · | –
c1ccc2c(c1)nnn2CN1CCOCC1 | · | · | –[11.4 µM] | –[11.4 µM]
Cc1nn(-c2ccccc2)c(N)c1N=Nc1ccc(Cl)cc1 | – | -93 | · | ?
COc1ccc2[nH]c(=O)c(C(c3nnnn3C3CCCC3)N3CCN(Cc4ccc5c(c4)OCO5)CC3)cc2c1 (configuration not stated) | – | ? | – | –
NC(=O)COc1ccc(=O)n(-c2ccccc2)n1 | – | – | – | –
SMILES | IMPase cell inh | PNC inhibitor | ALOX15B inhib | 12-hLO inh
CCc1ccc(OCC(=O)NCCN(C)C)c(Br)c1 | – | – | · | –
CCC1=Nc2cc(C(=O)NCc3ccco3)ccc2Sc2ccc(Cl)cc21 | · | -100 | · | –
CCC1(C)Cc2ccccc2-c2c1c(=O)n(-c1ccc(C)cc1)c1nnnn21 (configuration not stated) | – | – | – | –
CC(=O)O[C@@H]1C[C@]2(C)[C@H](C[C@@H](O)[C@H]3[C@@]4(C)CC[C@@H](O)[C@@H](C)[C@@H]4CC[C@@]32C)/C1=C(\CCC=C(C)C)C(=O)O | – | · | – | –
Cc1ccc(-c2cc(C(F)(F)F)n3ncc(C(=O)N4CCN(C)CC4)c3n2)cc1 | – | -100 | – | –
CCOC(=O)c1[nH]c2c(c1Cc1ccccc1OC)C(=O)CC(c1ccc(OCC)cc1)C2 (configuration not stated) | – | · | · | ·
COC(=O)CCC(=O)Nc1sc(C)c(C)c1C(N)=O | – | – | – | –
Cc1nc2ccccc2n1/C(=N/S(=O)(=O)c1ccc(Br)cc1)c1ccccc1 | – | -100.0 | · | –
COC(=O)c1ccc(COC(=O)C(CCS(C)(=O)=O)N2C(=O)c3ccccc3C2=O)cc1 (configuration not stated) | ? | -104.2 | · | –
COc1cc(C(=O)OCC(=O)N(C)Cc2ccccc2)cc(OC)c1OC | – | -100 | · | –
CCOc1ccc(NS(=O)(=O)c2ccc3[nH]cc(C(=O)N(CC)CC)c(=O)c3c2)cc1 | – | – | – | 15.8µM
Cc1cc(N2CCN(S(=O)(=O)c3ccc4c(c3)OCCO4)CC2)n2ncnc2n1 | ? | – | – | –
COC(=O)c1cc(COc2ccc3c4c(c(=O)oc3c2)CCC4)c(C)o1 | – | – | – | –
NCCNS(=O)(=O)c1ccc(N)cc1 | · | · | –[11.4 µM] | –[11.4 µM]

Compound activity deposited in PubChem by National Center for Advancing Translational Sciences (NCATS).
